Reference: the supplement of paper PMC10849652
Targets with a hit are over-represented here; the source holds about 8,800 in all. About 0.5% of all pairs of compound and target were hits. Unmarked numbers belong to inactive results.

How the values were obtained:
Assay in all cases: log2 fold change, soluble protein after heating vs DMSO (PISA); higher = thermal stabilisation; K562 lysate, 10 uM; active = over 0.2 and 3.5 SD of the protein, either way, in both replicates (recomputed)
[1] = compound: CCCS(=O)(=O)Nc1ccc(F)c(C(=O)c2c[nH]c3ncc(-c4ccc(Cl)cc4)cc23)c1F [vemurafenib]
How it was run: (§1)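 Dounce homogenisation of K562 pellets in PBS pH 7.4 with 1 mM MgCl2 produced a crude extract, used at 1 mg/mL protein. Exposure to 10 μM compound lasted 30 min, and aliquots were then heated for 3 min across 48°C-58°C, pooled and brought to 0.5% NP-40 at 4°C. The supernatant after 21,000xg for 90 min was quantified by TMTpro 16plex LC-MS/MS with channel sums equalised. Duplicate values are given as log-two fold change in thermal stability relative to solvent controls.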

[2] = compound: CCCS(=O)(=O)Nc1ccc(F)c(C(=O)c2c[nH]c3ncc(Cl)cc23)c1F
How it was run: as §1

[3] = compound: CCN(CCCOc1ccc2c(Nc3cc(CC(=O)Nc4cccc(F)c4)[nH]n3)ncnc2c1)CCOP(=O)(O)O [barasertib]
How it was run: as §1

[4] = compound: CC[C@@H]1C(=O)N(C)c2cnc(Nc3ccc(C(=O)NC4CCN(C)CC4)cc3OC)nc2N1C1CCCC1
How it was run: as §1

[5] = compound: CC[C@@H]1C(=O)N(C)c2cnc(Nc3ccc(C(=O)N[C@H]4CC[C@H](N5CCN(CC6CC6)CC5)CC4)cc3OC)nc2N1C(C)C [volasertib]
How it was run: as §1

[6] = compound: CCn1c(C(=O)N(C2CC2)C2CC2)cc2c3c(ncn3C)c(Nc3cc(C)n(C)n3)nc21
How it was run: as §1

[7] = compound: CCn1cc(-c2ccnc3[nH]c(-c4cccc(CN(C)C)c4)cc23)c(-c2ccc(NC(=O)N(C)C)cc2)n1
How it was run: as §1

[8] = compound: CN1CCC(CNc2ccc3ncc(-c4cccc(OC(F)(F)F)c4)n3n2)CC1
How it was run: as §1

[9] = compound: CN1CCN(CCOc2cc(OC3CCOCC3)c3c(Nc4c(Cl)ccc5c4OCO5)ncnc3c2)CC1 [saracatinib]
How it was run: as §1

[10] = compound: CN1CCN(c2nc(C3=C(c4c[nH]c5ccccc45)C(=O)NC3=O)c3ccccc3n2)CC1 [sotrastaurin]
How it was run: as §1

Sequence of UniProt P07311 (P07311 whole entry, looked up): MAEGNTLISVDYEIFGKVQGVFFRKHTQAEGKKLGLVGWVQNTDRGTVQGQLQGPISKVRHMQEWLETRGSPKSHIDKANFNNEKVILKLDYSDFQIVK
Sequence of UniProt Q9NXU5 (Q9NXU5 whole entry, looked up): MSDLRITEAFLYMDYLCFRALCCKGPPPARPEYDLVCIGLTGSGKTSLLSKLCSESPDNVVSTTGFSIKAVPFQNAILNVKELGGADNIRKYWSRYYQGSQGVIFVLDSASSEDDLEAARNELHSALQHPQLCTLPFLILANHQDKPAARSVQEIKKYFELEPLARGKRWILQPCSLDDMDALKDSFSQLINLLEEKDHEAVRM
Sequence of UniProt P28288 (P28288 whole entry, looked up): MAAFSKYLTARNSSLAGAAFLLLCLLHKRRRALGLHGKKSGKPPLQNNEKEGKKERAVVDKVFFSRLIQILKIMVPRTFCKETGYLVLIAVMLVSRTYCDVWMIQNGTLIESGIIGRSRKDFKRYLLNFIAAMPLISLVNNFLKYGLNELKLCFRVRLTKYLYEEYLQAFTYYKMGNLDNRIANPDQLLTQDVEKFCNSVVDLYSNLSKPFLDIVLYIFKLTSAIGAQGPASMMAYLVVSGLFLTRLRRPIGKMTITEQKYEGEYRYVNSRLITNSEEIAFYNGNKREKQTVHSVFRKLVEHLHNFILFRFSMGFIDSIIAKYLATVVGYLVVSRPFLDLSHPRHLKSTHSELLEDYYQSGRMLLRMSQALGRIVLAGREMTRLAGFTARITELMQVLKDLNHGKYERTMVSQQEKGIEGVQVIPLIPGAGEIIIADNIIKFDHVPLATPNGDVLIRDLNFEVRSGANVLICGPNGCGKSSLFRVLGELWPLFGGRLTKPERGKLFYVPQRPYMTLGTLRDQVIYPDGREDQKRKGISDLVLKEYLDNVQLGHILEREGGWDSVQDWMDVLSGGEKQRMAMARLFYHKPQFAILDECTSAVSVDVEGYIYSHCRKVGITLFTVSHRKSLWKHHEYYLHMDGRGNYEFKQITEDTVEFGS
Sequence of UniProt Q9NUQ8 (Q9NUQ8 whole entry, looked up): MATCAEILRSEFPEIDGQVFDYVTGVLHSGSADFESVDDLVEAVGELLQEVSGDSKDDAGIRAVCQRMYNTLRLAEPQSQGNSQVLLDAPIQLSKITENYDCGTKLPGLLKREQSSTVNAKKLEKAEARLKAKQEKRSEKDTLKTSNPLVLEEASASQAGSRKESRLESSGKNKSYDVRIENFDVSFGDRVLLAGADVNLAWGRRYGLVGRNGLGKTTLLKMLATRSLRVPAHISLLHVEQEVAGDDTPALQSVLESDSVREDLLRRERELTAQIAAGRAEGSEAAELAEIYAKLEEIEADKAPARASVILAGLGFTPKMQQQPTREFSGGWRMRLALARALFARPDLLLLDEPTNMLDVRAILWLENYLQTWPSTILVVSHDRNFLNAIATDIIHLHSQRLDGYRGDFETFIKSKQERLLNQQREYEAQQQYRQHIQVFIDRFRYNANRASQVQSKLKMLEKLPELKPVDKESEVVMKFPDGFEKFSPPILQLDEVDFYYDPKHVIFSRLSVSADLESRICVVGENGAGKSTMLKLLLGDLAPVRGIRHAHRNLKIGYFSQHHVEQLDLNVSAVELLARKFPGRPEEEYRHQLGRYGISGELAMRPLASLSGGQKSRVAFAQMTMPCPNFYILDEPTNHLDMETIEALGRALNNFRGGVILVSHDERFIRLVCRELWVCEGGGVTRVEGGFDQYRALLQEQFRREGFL
Sequence of UniProt Q99943 (Q99943 whole entry, looked up): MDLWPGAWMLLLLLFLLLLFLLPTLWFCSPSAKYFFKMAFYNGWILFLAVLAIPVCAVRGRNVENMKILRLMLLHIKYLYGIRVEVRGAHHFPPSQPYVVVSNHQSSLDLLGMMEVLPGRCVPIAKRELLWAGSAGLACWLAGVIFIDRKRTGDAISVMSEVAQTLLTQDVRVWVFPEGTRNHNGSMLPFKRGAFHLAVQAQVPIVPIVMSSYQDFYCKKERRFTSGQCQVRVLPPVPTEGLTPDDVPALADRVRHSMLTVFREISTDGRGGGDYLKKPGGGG
Sequence of UniProt Q5T5U3 (Q5T5U3 whole entry, looked up): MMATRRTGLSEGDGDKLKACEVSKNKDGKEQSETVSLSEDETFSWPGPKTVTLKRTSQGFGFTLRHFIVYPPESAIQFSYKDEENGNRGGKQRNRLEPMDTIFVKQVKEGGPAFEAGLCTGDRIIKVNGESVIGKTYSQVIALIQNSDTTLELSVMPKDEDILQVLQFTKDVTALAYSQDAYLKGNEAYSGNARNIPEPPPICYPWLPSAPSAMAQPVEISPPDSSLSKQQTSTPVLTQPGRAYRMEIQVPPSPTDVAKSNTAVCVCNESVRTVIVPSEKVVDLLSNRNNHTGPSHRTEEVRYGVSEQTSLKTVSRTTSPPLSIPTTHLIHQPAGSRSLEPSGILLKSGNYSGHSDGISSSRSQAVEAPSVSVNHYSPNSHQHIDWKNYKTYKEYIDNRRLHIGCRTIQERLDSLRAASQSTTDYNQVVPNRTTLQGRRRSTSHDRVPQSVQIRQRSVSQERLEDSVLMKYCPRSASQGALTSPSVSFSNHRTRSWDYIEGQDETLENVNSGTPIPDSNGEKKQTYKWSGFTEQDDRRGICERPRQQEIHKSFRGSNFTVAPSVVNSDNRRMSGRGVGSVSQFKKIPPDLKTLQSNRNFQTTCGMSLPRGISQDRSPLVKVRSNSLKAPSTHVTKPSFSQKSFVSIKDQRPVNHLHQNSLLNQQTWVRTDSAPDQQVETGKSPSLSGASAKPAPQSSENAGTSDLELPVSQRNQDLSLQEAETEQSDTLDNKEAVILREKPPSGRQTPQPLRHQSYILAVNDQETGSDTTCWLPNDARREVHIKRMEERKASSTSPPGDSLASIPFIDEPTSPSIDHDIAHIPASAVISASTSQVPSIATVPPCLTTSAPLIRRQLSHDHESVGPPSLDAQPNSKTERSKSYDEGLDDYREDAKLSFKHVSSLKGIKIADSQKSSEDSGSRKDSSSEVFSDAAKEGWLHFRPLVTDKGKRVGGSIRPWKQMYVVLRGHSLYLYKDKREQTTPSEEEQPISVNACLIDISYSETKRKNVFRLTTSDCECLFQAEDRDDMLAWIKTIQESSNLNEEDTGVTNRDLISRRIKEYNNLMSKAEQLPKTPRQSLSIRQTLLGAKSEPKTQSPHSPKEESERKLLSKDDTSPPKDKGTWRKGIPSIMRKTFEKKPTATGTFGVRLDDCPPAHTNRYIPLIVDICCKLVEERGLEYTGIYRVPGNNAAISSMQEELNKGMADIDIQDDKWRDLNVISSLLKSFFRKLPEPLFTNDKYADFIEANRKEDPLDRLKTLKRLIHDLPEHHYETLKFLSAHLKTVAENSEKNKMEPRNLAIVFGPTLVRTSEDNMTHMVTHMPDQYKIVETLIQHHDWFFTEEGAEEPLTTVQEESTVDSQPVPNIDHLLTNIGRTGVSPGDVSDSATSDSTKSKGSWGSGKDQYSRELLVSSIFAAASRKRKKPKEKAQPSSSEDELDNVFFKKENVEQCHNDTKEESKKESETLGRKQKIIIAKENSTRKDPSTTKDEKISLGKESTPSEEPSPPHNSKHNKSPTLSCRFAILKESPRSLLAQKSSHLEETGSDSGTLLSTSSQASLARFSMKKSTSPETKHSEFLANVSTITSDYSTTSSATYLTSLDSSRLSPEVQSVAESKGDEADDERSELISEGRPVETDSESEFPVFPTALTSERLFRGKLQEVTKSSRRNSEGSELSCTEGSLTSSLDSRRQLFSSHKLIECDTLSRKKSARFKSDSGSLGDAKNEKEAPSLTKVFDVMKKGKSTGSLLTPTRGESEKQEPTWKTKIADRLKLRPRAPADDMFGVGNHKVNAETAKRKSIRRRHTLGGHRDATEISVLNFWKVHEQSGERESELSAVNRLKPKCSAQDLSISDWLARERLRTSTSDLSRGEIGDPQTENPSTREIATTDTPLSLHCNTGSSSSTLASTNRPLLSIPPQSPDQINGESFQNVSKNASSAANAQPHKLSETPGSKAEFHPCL
Sequence of UniProt Q6NXT1 (Q6NXT1 whole entry, looked up): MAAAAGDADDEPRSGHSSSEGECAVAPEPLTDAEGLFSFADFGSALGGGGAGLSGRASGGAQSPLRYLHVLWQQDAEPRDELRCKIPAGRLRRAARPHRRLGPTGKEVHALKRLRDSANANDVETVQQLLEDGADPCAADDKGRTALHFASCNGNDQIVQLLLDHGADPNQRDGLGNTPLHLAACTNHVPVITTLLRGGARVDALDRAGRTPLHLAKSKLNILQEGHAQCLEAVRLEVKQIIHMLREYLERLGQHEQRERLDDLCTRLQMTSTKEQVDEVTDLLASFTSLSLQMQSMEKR
Sequence of UniProt P04083 (P04083 whole entry, looked up): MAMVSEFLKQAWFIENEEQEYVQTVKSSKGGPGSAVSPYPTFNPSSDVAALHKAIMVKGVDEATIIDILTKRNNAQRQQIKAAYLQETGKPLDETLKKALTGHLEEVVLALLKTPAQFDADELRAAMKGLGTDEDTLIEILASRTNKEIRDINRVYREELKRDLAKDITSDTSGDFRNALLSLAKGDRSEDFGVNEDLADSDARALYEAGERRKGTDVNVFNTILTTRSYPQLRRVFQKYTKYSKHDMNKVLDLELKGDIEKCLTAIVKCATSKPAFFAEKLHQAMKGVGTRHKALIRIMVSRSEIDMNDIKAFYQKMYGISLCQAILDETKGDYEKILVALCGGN
Sequence of UniProt Q9NWB6 (Q9NWB6 whole entry, looked up): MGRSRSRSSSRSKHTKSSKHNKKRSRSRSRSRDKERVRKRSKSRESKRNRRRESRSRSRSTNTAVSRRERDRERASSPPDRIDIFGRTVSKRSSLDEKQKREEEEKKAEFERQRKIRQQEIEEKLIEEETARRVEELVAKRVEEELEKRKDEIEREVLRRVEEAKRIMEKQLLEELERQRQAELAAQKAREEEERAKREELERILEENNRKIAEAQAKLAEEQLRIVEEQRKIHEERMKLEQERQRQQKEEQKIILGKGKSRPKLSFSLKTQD

| Target | log2 fold change [1] | log2 fold change [2] | log2 fold change [3] | log2 fold change [4] | log2 fold change [5] | log2 fold change [6] | log2 fold change [7] | log2 fold change [8] | log2 fold change [9] | log2 fold change [10] |
| --- | --- | --- | --- | --- | --- | --- | --- | --- | --- | --- |
| ACYP1 (UniProt P07311) | -0.038 | -0.024 | 0.024 | -0.005 | 0.032 | 0.006 | 0.284 (active) | -0.082 | 0.003 | -0.032 |
| ACACA isoform 4 (UniProt Q13085) | 0.014 | 0.024 | 0.043 | -0.062 | -0.085 | 0.056 | -0.025 | -0.067 | 0.001 | 0.011 |
| ALDH5A1 isoform 2 (UniProt P51649) | -0.016 | 0.011 | -0.009 | -0.024 | -0.001 | 0.031 | 0.004 | 0.008 | 0 | -0.023 |
| ARL15 (UniProt Q9NXU5) | -0.057 | -0.019 | 0.002 | -0.082 | -0.009 | 0.035 | 0.765 (active) | -0.119 | -0.01 | 0.049 |
| AP3D1 isoform 5 (UniProt O14617) | -0.001 | -0.002 | 0.036 | -0.004 | 0 | 0.002 | -0.08 | 0.034 | 0.001 | 0.013 |
| ADK (UniProt P55263) | -0.052 | -0.036 | -0.054 | 0.458 (active) | 0.437 (active) | -0.027 | 0.044 | 0.155 | 0.043 | 0.343 |
| AMPD3 isoform 4 (UniProt Q01432) | -0.021 | 0.005 | 0.017 | -0.033 | -0.026 | -0.029 | 0.1 | -0.046 | 0.043 | 0.024 |
| ASNS (UniProt P08243) | -0.002 | -0.002 | 0.025 | -0.056 | -0.047 | 0.005 | 0.031 | -0.03 | 0.022 | 0.014 |
| AP1G2 (UniProt O75843) | -0.057 | 0.044 | 0.011 | -0.014 | -0.053 | -0.003 | -0.007 | 0.032 | -0.032 | 0.022 |
| ANKRD54 (UniProt Q6NXT1) | -0.031 | 0.053 | -0.026 | 0.021 | 0.006 | -0.005 | 0.004 | 0.011 | -0.004 | 0.001 |
| ACIN1 (UniProt E7EQT4) | -0.057 | 0.026 | -0.021 | -0.011 | 0.045 | 0.048 | -0.321 | 0.127 | -0.016 | 0.047 |
| ARHGAP21 (UniProt Q5T5U3) | 0.107 | 0.073 | 0.061 | -0.01 | -0.027 | 0.037 | 0.043 | -0.202 | 0.034 | 0.023 |
| ACTG1 (UniProt I3L4N8) | 0.131 | -0.062 | 0.218 | -0.208 | -0.006 | -0.384 | 0.94 | -0.091 | -0.002 | 0.001 |
| ANXA11 (UniProt P50995) | 0.02 | -0.013 | 0.002 | 0.024 | -0.031 | 0.044 | -0.049 | -0.01 | -0.009 | -0.017 |
| ABCF3 (UniProt Q9NUQ8) | 0.013 | 0.037 | 0.03 | -0.079 | -0.099 | 0.044 | 0.015 | -0.059 | -0.006 | 0.033 |
| ARGLU1 (UniProt Q9NWB6) | -0.013 | 0.027 | -0.043 | 0.001 | 0.027 | -0.035 | 0.073 | -0.02 | 0.047 | -0.019 |
| ALDH1A1 (UniProt P00352) | -0.027 | 0.001 | -0.014 | -0.016 | -0.005 | -0.052 | 0.051 | -0.09 | 0.272 | 0.001 |
| ARHGAP25 isoform 4 (UniProt P42331) | 0.021 | 0.049 | 0.081 | -0.045 | -0.029 | -0.032 | -0.012 | 0.019 | -0.034 | 0.043 |
| AK4 (UniProt P27144) | -0.068 | 0.018 | 0.11 | -0.057 | -0.024 | 0.023 | -0.036 | -0.002 | -0.016 | 0.05 |
| APOB (UniProt P04114) | -0.006 | 0.039 | 0.03 | -0.009 | 0.026 | -0.189 | -0.224 (active) | 0.092 | 0.029 | 0.024 |
| ANXA1 (UniProt P04083) | -0.007 | -0.027 | -0.038 | -0.022 | -0.011 | 0.008 | 0.028 | 0.049 | -0.019 | 0.017 |
| AIP (UniProt O00170) | -0.002 | 0.015 | -0.004 | 0.017 | -0.004 | -0.022 | 0.514 (active) | -0.019 | -0.015 | 0.007 |
| ARHGEF1 (UniProt M0QZR4) | 0.014 | 0.004 | 0.023 | -0.025 | -0.041 | 0.014 | -0.08 | 0.013 | 0.009 | 0.018 |
| ABCD3 (UniProt P28288) | 0.078 | 0.058 | 0.053 | -0.077 | -0.029 | -0.07 | -0.054 | 0.044 | -0.071 | 0.073 |
| ACAT1 (UniProt P24752) | 0 | -0.016 | 0.006 | 0.033 | 0.019 | 0.003 | -0.038 | -0.006 | 0.011 | 0.007 |
| ADAMTS5 (UniProt Q9UNA0) | 0.063 | 0.047 | 0.038 | 0.066 | 0.038 | -0.15 | -0.939 (active) | 0.292 | 0.083 | -0.045 |
| AKR1C3 (UniProt P42330) | 0.01 | 0.023 | -0.033 | 0.091 | -0.027 | -0.05 | -0.034 | 0.059 | 0.187 | 0.044 |
| ABL2 (UniProt P42684) | 0.233 | 0.222 | -0.002 | 0.11 | -0.05 | 0.009 | 0.039 | -0.128 | 0.254 | -0.02 |
| AGPAT1 (UniProt Q99943) | 0.008 | 0.016 | 0.038 | -0.013 | 0.006 | -0.004 | 0.068 | -0.049 | 0.038 | -0.009 |
